According to PubChem BioAssay AID504332 (National Center for Advancing Translational Sciences (NCATS), 2011):
Out of some 350,000 compounds screened, about 31,000 (8.9%) were called active. Another 15% or so got no clear call; they are omitted. This is one part of a sample in which actives are shown more often than they occur. Unmarked numbers belong to inactive results. Calls come from the whole dose curve; as a rule, active = well fitted inhibition curve with a large enough effect; inconclusive = small, poorly fitted or top-dose-only effect; inactive = no such curve, though single readings can be large or run the other way.

Biological target: Histone-lysine N-methyltransferase EHMT2 (Homo sapiens) (UniProt Q96KQ7)
Sequence (Q96KQ7 913-1193 limits assumed): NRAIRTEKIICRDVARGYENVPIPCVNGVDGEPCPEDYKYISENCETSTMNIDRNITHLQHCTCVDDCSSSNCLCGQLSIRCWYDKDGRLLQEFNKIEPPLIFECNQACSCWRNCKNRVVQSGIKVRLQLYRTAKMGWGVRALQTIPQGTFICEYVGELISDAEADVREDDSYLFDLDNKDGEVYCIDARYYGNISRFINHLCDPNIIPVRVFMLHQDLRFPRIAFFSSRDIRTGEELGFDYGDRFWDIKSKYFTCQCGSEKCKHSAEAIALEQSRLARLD
Experiment: qHTS Assay for Inhibitors of Histone Lysine Methyltransferase G9a; note: nearly all actives have a fitted effect of over 75% in size
Details: G9a H3K9 monomethylation, AlphaScreen, 2 h; series mostly up to 59 µM; activity, negative = inhibition: at the top concentration
Summary of the method: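 AlphaScreen detection with an anti-monomethyl H3K9 antibody quantified product after a 2 h room-temperature reaction containing 500 nM biotinylated H3K9 peptide, 20 µM SAM and 20 nM enzyme, which had been preincubated 15 min with compound.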
% is set by controls: 0 for no effect and ±100 for the full control effect; potency is the fitted concentration of half-maximal effect.

SMILES | activity, negative = inhibition | Potency
CCOc1ccc(Cn2c(SCCCCC#N)nc3c2c(=O)n(C)c(=O)n3C)cc1OCC |  | 35.5 µM (active)
Cc1noc(C)c1COc1ccc(C(=O)NCCOc2ccccc2)cc1 | 19.8% [at 12.7 µM] | 
CCC(C)(C)n1nnnc1C(c1ccccc1OC)N1CCSCC1 (stereo not drawn) | -7.71% | 
Cc1cc(=O)n(C)c(=O)n1CCCNc1ccccc1 |  | 15.8 µM (active)
O=C(NCCC1CCCCN1S(=O)(=O)c1ccc(Cl)cc1)C(=O)NCc1ccco1 (stereo not drawn) | -5.87% [at 0.501 µM] | 
CCOC(=O)N1CCN(C(=O)c2ccc3c(=O)n(CCc4ccc(OC)c(OC)c4)c(=O)[nH]c3c2)CC1 | -5.11% [at 102 µM] | 
O=C(Nc1ccccc1F)C(c1ccccc1)N1Cc2ccccc2C1=O (stereo not drawn) | -1.89% | 
Cc1ccnc(NC(=O)C(C)N2C(=O)c3ccccc3C2=O)c1 (stereo not drawn) | 10.7% [at 102 µM] | 
O=C(CSc1nnnn1C1CCCC1)N1CCCCC1 | -8.4% [at 102 µM] | 
N#Cc1ccc(OCC(=O)NC(=O)NC2CCS(=O)(=O)C2)cc1 (stereo not drawn) | -2.17% [at 12.7 µM] | 
CC(C)c1nc2ccc(C(=O)O)cc2[nH]1 | 9.16% [at 102 µM] | 
CC1=CC(C)(C)Nc2ccc(OC(=O)CN3C(=O)C4CCCCC4C3=O)cc21 (stereo not drawn) | 2.3% | 
O=C(Nc1ccc(F)cc1)N1CCN(c2ccc(F)cc2)CC1 | 1.61% [at 102 µM] | 
Cn1c(=O)c2c(nc(NCCNC(=O)c3ccco3)n2Cc2ccccc2F)n(C)c1=O | 41.2% [at 102 µM] | 
COc1ccc(OC)c(NC(=O)CSC2=Nc3ccccc3C3=NC(CC(=O)NCc4ccc(F)cc4)C(=O)N23)c1 (stereo not drawn) | -3.53% | 
O=C(Nc1nnc(C2CC(=O)N(c3ccc(Cl)cc3)C2)s1)c1ccco1 (stereo not drawn) | -2.59% | 
Cc1cc(/C=C2/SC(=O)N(CC(=O)N3CCCC3)C2=O)c(C)n1C |  | 50.1 µM (active)
CC(C)C(=O)Nc1c2c(nn1-c1ccccc1)CSC2 | 24.7% [at 102 µM] | 
CC1CCN(C(=O)COC(=O)c2cc(=O)[nH]c3ccccc23)CC1 | -8.14% [at 12.7 µM] | 
O=C(Nc1ccccc1N1CCOCC1)c1ccncc1 | -10.3% [at 2.33 µM] | 
O=C(CN1CCN(c2ccc(O)cc2)CC1)Nc1cc(S(=O)(=O)N2CCOCC2)ccc1Cl |  | 3.16 µM (active)
CN(C)N=Nc1ccc2nc[nH]c2c1 |  | 1.78 µM (active)
Cc1c(Cl)cccc1NC(=O)Cn1cc(C(=O)c2cccs2)c2ccccc21 | 5.79% | 
Cn1nccc1/C=N\NC(=O)c1ccc(Cl)cc1 | 19.2% [at 102 µM] | 
CC1=C(C(=O)Nc2ccccc2)C(c2ccc(C)cc2)n2nc(SCc3ccccc3C)nc2N1 (stereo not drawn) | 9.21% | 

SMILES | activity, negative = inhibition | Potency
Cn1c(CC(=O)Nc2ccc(F)cc2)nnc1SCC(=O)NC1CCCCC1 | 2.6% | 
O=C(Cc1cccs1)Nc1cccc(-c2nc3ccccc3[nH]2)c1 | -2.95% | 
CN(C)c1ccc(C(CNC(=O)c2ccc(F)cc2)c2c[nH]c3ccccc23)cc1 (stereo not drawn) |  | 10 µM (active)
COc1cccc(NC(=O)C(Sc2nc3ccccc3c(=O)n2CC(C)C)c2ccccc2)c1 (stereo not drawn) |  | 79.4 µM (active)
Cc1ccc(S(=O)(=O)N(CC(=O)NCc2ccco2)c2ccccc2C)cc1 | -17.8% [at 102 µM] | 
Cc1ccc(Cl)cc1N1CCN(S(=O)(=O)c2cc3[nH]c(=O)c(=O)[nH]c3cc2C)CC1 | -35.6% | 
CNc1ccc(NC(C)=O)cc1[N+](=O)[O-] | -49.9% [at 102 µM] | 
COCC1CCN(C(=O)c2ccc3oc(Cc4ccccc4)nc3c2)C1 (stereo not drawn) | -80% [at 102 µM] | 
CCCCN(CC)CCCNC(=O)c1nn(C)c2c1CS(=O)(=O)c1ccccc1-2 | -9.82% | 
COc1cccc(/C=C/C(=O)OCC(=O)N2CCN(c3ccccc3)CC2)c1 | -4.22% [at 12.7 µM] | 
CCc1ccc(NC2Nc3cc(C)nn3S2)cc1 (stereo not drawn) |  | 1 µM (active)
COc1ccc(C(=O)NN2C(=O)C3C(c4ccccc4)C=CC(c4ccccc4)C3C2=O)cc1 (stereo not drawn) | 17.1% | 
Cc1cccc(-n2cnc(C(=O)Nc3cccnc3)c2)n1 | -4.43% [at 102 µM] | 
CCN(CC)c1cc(NC2CCCCC2)c2c3c(onc13)-c1ccccc1C2=O |  | 7.08 µM (active)
COc1cccc(NC(=O)CN2CCN(c3nc(-c4cccc(OC)c4)cs3)CC2)c1 |  | 10 µM (active)
Cc1coc2c(O)cc3c(c12)OC1(N2CCCCC2)C(=O)NCCCC31 (stereo not drawn) |  | 7.94 µM (active)
Cc1ccccc1N1CC(C(=O)Nc2ccc(S(=O)(=O)N3CCCC3)cc2)CC1=O (stereo not drawn) | 20.1% [at 2.33 µM] | 
O=C(NCc1ccccn1)c1c(O)c2c([nH]c1=O)CCCC2 | 13.7% | 
Cc1ccc(Cn2c(NC(=O)c3ccco3)nc3ccccc32)cc1 | 0.509% | 
CCN(CC)S(=O)(=O)c1ccc(N2CCOCC2)c(NC(=O)C2CSC3(C)CCC(=O)N23)c1 (stereo not drawn) | 7.95% [at 102 µM] | 
CC(OC(=O)c1ccccc1NCCO)C(=O)Nc1ccnn1C(C)C (stereo not drawn) | -12.9% [at 12.7 µM] | 
CCCc1ccc(OCC(=O)NNC(=S)NC(=O)c2ccco2)cc1 |  | 2.24 µM (active)
COc1ccc(C(CCN(Cc2ccc(OC)c(OC)c2)C(=O)CCl)c2ccccc2)cc1 (stereo not drawn) |  | 50.1 µM (active)
CCC(=O)N1CCc2cc(Br)cc(S(=O)(=O)Nc3ccc(C)cc3C)c21 | -3.03% | 
CCNC(=O)c1cc2n(n1)CCCN(Cc1ccc(C)cc1)C2=O | -1.49% [at 12.7 µM] | 

SMILES | activity, negative = inhibition | Potency
CN(CC(=O)NCC(c1ccccc1)N1CCCC1)S(=O)(=O)c1ccc(Cl)cc1 (stereo not drawn) | -5.36% [at 12.7 µM] | 
COc1ccc(CCNC(=O)c2cc(=O)c3c(C)cc(C)cc3o2)cc1OC | -8.8% | 
O=C1C2CCCN2C(=O)N1CCCCN1CCN(c2cccc(C(F)(F)F)c2)CC1 (stereo not drawn) | 2.49% [at 0.501 µM] | 
CCCc1cc(=O)oc2c(C)c(OCC(=O)Nc3ccccn3)ccc12 | -3.15% [at 0.0925 µM] | 
COc1cccc(OC)c1C(=O)N1CCN(Cc2cccnc2)CC1 |  | 7.08 µM (active)
Cc1cc(F)ccc1S(=O)(=O)Nc1ccc(C(=O)N(C)Cc2ccco2)cc1 | 23.8% [at 2.33 µM] | 
COc1ccccc1CNC(=O)COC(=O)c1sc(C)nc1C | 11.2% [at 2.33 µM] | 
COc1ccc(-c2cc(C(F)(F)F)nc(SCC(=O)N(C)Cc3ccccc3)n2)cc1OC | 16.6% | 
COc1cccc(-n2c(=S)[nH]c3c(oc4ccccc43)c2=O)c1 |  | 44.7 µM (active)
COc1ccc2c(CC(=O)Nc3nnc(C4CC4)s3)coc2c1 | -40.9% | 
CCN(CCO)C(=S)Nc1cc(C(=O)OC)ccc1C(=O)OC | -9.82% [at 102 µM] | 
COC(=O)c1ccc(NC(=O)c2cccc3c2C(=O)N(C2CCCCC2)C3)cc1 | 3.3% | 
CC(=O)c1nn(-c2ccc(OC(F)(F)F)cc2)nc1Nc1ccccc1 | 9.69% | 
CCCCn1c(N)c(N(CC(C)C)C(=O)CSc2ccc([N+](=O)[O-])cc2)c(=O)[nH]c1=O |  | 50.1 µM (active)
C/C(=N\NC(=O)COc1c(C)cccc1C)c1cccs1 | 26.6% [at 102 µM] | 
O=C(Nc1ccc(F)cc1)c1ccc(S(=O)(=O)NCc2cccnc2)cc1 | 31.2% [at 102 µM] | 
COc1ccc(-c2cc(C(F)(F)F)n3nc(-c4ccccc4)cc3n2)cc1OC | 33.6% | 
O=c1c2ccccc2ccc2ccc(P(=O)(O)O)cc12 | 2.62% [at 0.501 µM] | 
O=C(NNC(=O)C1CCCC1)c1ccc(F)cc1 | 20.9% [at 102 µM] | 
O=C(Nc1cc(Cl)cc(Cl)c1)c1ccc2c(c1)N(Cc1cccc(Cl)c1)C(=O)c1ccccc1S2=O (stereo not drawn) | 6.71% | 
O=C(CCn1ccc2cc(S(=O)(=O)N3CCCC3)ccc21)NCc1cccc(Cl)c1 | -5.24% | 
CCOc1ccc(C(C)NC(=O)CN2C(=O)NC3(CCCCC3)C2=O)cc1OCC (stereo not drawn) | -0.826% | 
O=C(NCc1ccccc1)C(=O)NCC(c1ccco1)S(=O)(=O)c1ccc(Cl)cc1 (stereo not drawn) | -6.14% | 
O=C(CSc1nnc(N2CCOCC2)n1-c1cccc(F)c1)N1CCN(c2ccccn2)CC1 | -9.34% [at 12.7 µM] | 
COc1ccccc1CCC(=O)NNC(=O)c1ccncc1 | 7.45% [at 102 µM] | 

SMILES | activity, negative = inhibition | Potency
O=C(COC(=O)c1cccc(Cl)c1)Nc1ccc2[nH]c(=O)[nH]c2c1 | 10.7% [at 2.33 µM] | 
COc1ccc(NS(=O)(=O)c2ccc(NC(C)=O)cc2)cc1OC | -48.3% | 
Cc1ccc2oc(=O)c3cnn(CC(=O)NCc4ccccc4Cl)c3c2c1 | 11.1% | 
O=C(C1CCC1)N1CCN(S(=O)(=O)c2ccc([N+](=O)[O-])cc2)CC1 | -3.47% [at 12.7 µM] | 
Cc1cccc(NC(=O)Cc2ccc(Br)cc2)n1 | 12.1% [at 0.501 µM] | 
Cc1ccc(F)cc1S(=O)(=O)N1CCC(c2nc3ccccc3s2)CC1 | 31.1% | 
CN(C)S(=O)(=O)c1ccc(C(=O)N(Cc2cccnc2)c2nc3c(F)cc(F)cc3s2)cc1 | -4.21% | 
COc1ccc(C(=O)Nc2ccc(-n3nncc3-c3ccccc3)cc2)cc1OC | -28% | 
COc1ccc2c(c1OC)C(=O)OC2c1c(O)nc(SC)n(-c2ccccc2)c1=O (stereo not drawn) | 4.51% [at 12.7 µM] | 
CCOc1ccc(CNC(=O)C2CCN(c3nnc(-n4cccc4CNc4ccc(C)cc4)s3)CC2)cc1OC | -7.99% | 
CCOc1ccccc1/C=c1\sc2nc(-c3ccco3)nn2c1=O |  | 35.5 µM (active)
O=C(N/N=C/c1ccc(O)c2ccccc12)c1cccnc1 | 17.3% [at 102 µM] | 
O=C(Nc1ccc(Cl)cc1)Nc1ccc(C(=O)N2CCOCC2)cc1 |  | inactive
Cn1cccc1C(=O)NNC(=O)COc1ccc(Br)cc1 | 4.95% [at 0.501 µM] | 
CC(C)(C)CC(C)(C)NCC(O)COCCOc1ccc(Br)cc1 (stereo not drawn) | 1.72% | 
CCNC(=O)N1CCN(S(=O)(=O)c2ccc3c(c2)OCCCO3)CC1 | -26.7% [at 2.33 µM] | 
CC(=O)Nc1cccc(NC(=O)CSc2cn(CC(=O)N3CCCC3)c3ccccc23)c1 | -7.24% | 
COc1ccc(C(C)=O)cc1COC(=O)Cn1cnc2ccccc2c1=O |  | 50.1 µM (active)
COC(=O)c1c(NC(=O)COc2ccc(Cl)cc2Cl)sc2c1CC(C)(C)NC2(C)C |  | 31.6 µM (active)
COc1ccc(S(=O)(=O)N2CCN(c3ccc(F)cc3)CC2)cc1-c1noc(C)n1 | 6.56% | 
CCOc1ccc(CCNC(=O)Cn2nc(CC)n3c(cc4sc(CC)cc43)c2=O)cc1OCC | -35.1% | 
CCCNC(=O)c1ccc(N2CCC3(CC2)CC(c2cccc(Br)c2)=NO3)c(NC(=O)c2ccco2)c1 | 7.48% [at 2.33 µM] | 
COc1cc(OC)cc(C(=O)NNC(=O)CCOc2ccccc2OC)c1 | 10.9% | 
